Data as given in PubChem BioAssay.
“And” between values parts separate entries of the source, which are not always exact repeats. Equal values may be shown once. Records with an inconclusive call do not appear. The source made the active and inactive calls.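 Rule for the calls, unless noted: active = percent response above 42, roughly 3 SD of non-fluorescent test compounds; inactive = the rest.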

Legend:
[1] = rapamycin-like changes in RPL19A-GFP expression – cell-based, S. cerevisiae, multiplex flow cytometry, primary screen (AID 1862; in the data active = percent of DMSO control GFP below about 86%;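 note: lower values mimic rapamycin by blocking the RPL19A rise seen in DMSO cells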); conditions: S. cerevisiae RPL19A-GFP strain, flow cytometry fluorescence, 3 h; at 10 µM; stronger effect = lower value
[2] = TOR pathway GLN3 branch reporter MEP2-GFP changes – S. cerevisiae, multiplex flow cytometry, primary screen (AID 1867;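 active = GFP response, as percent of the DMSO control, above the screen-wide mean plus 3 SD, about 139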;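 note: median GFP channel fluorescence of barcode-gated MEP2-GFP cells measured by flow cytometry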); conditions: S. cerevisiae MEP2-GFP strain, 3 h, at 10 µM, stronger effect = higher value, 100% means same as DMSO wells
[3] = TOR pathway RTG branch CIT2 reporter changes – S. cerevisiae, GFP fusion, multiplex flow cytometry, primary screen (AID 1870;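 active = percent response above a set limit, the screen-wide mean plus 3 SD, cut at about 130% in these data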;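 note: barcoded CIT2-GFP strain pooled with four other GFP strains with rapamycin as positive control; median GFP fluorescence per well over plate mean of DMSO wells so 100% = DMSO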); conditions: S. cerevisiae CIT2-GFP expression, 3 h, at 10 µM, stronger effect = higher value
[4] = TOR pathway LAP4-GFP level changes – S. cerevisiae, multiplex flow cytometry, primary screen (AID 1873;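 active = GFP signal, as percent of the solvent control, above the screen mean plus 3 SD, about 149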); conditions: S. cerevisiae LAP4-GFP expression, 3 h, at 10 µM, stronger effect = higher value
[5] = yeast AGP1-GFP level changes, GLN3 branch – cell-based, multiplex flow cytometry, S. cerevisiae, primary screen (AID 1887;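 active = GFP signal above the screen-wide mean plus 3 SD, that is over about 124.5% of the solvent control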;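 note: AGP1-GFP fusion strain of S. cerevisiae within a five-strain barcoded multiplex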); conditions: 3 h, at 10 µM, stronger effect = higher value
[6] = reduced mouse 2C T cell binding to pMHC/ICAM-1 vesicles – MLPCN validation set, flow cytometry, LFA-1/ICAM-1 modulator project, pilot screen (AID 2523;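 active = response below a set limit, under 55% cells CD8-positive and vesicle-bound, and CD8 cells' 90th-percentile brightness under 279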;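 for vesicle binding response: mean PE anti-B7-1 fluorescence of CD8+ cells relative to row control; 100% = QL9-loaded vesicles with DMSO vehicle in the same plate row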); conditions: 2C mouse CD8+ T cells, at 7 µM, stronger effect = lower value; double positive events: measured here: CD8+/vesicle+ event percentage
[7] = target: Integrin beta-1 (Homo sapiens) + Integrin alpha-4 (Homo sapiens) (UniProt P13612+P05556); assay: alpha4beta1 integrin LIBS antibody binding reduction – U937 cells, HUTS-21 mAb, flow cytometry, validation set, VLA-4 allosteric modulator project, pilot screen (AID 2674;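 active = inhibition above 50%, about 3 SD of the validation set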;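 note: antibody binding induced by the VLA-4 ligand LDV present at three times its Kd; 0% = LDV ligand with antibody and no compound and 100% = antibody without LDV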); conditions: HUTS-21 LIBS mAb binding, at 6.7 µM, stronger effect = higher value, binding induced by LDV ligand
[8] = calorie-restriction mimetic ROS inhibitors, yeast – validation compound set, pilot screen (AID 2706;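 active = superoxide response below 65% of plate, a cut near 3 SD across the whole screen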;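 note: yeast exposed to compound for one week at 30 degrees C before staining; 100% = mean of all compound wells on the same plate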); conditions: S. cerevisiae aging, superoxide DHE fluorescence; at 10 µM; stronger effect = lower value
[9] = target: Beta-adrenergic receptor kinase 1 (Homo sapiens) (UniProt P25098); assay: GRK2 binders displacing RNA aptamer, biochemical, validation, human GRK2, bead flow cytometry (AID 488806;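 active = aptamer binding inhibition above 30%, about 3 SD of noise from non-fluorescent compounds; inactive = inhibition at or below 30%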); conditions: bead-bound GRK2, FAM-aptamer displacement, at 10 µM, stronger effect = higher value
[10] = target: Beta-2 adrenergic receptor (Homo sapiens) (UniProt P07550); assay: agonist-induced loss of surface beta2AR – cell-based, FAP fluorogen, flow cytometry, validation set, pilot screen (AID 504459); conditions: Am2.2-beta2AR cells, at 10 µM, stronger effect = higher value;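 note: agonist-driven loss of surface beta2AR via internalization measured by FAP dye flow cytometry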
[11] = target: AP-2 complex subunit beta (Homo sapiens) (UniProt P63010); assay: beta-arrestin/AP2 interaction blockers – biochemical, validation set, GST-AP2 beads, flow cytometry, pilot screen (AID 504541;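 active = inhibition above 54%, about 3 SD of non-fluorescent compounds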;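 note: AP2 carries R879A mutation and is captured from E. coli lysate; bead-bound FITC arrestin peptide fluorescence measuring arrestin peptide binding to AP2; 0% = DMSO wells and 100% = excess unlabeled arrestin peptide control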); conditions: FITC arrestin peptide, at 10 µM, stronger effect = higher value, AP2 beta2 appendage fragment, R879A mutant
[12] = cytosolic pH regulators acting via V-ATPase – S. cerevisiae, pHLuorin, HTS validation (AID 504600; in the data active = response above about 15%;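 note: plate controls were DMSO for no effect and reference compound for full effect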); conditions: V-ATPase proton transport, at 10 µM, stronger effect = higher value
[13] = system: anti-desmoglein-3 scFv antibody binding to human DSG3; assay: blockers of pathogenic pemphigus antibody–desmoglein-3 binding – biochemical, validation compound set, bead-based, flow cytometry, pilot screen (AID 588368;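 active = binding below the plate cutoff, the plate median minus 3 SD, with a reading above zero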;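 note: signal is the median channel fluorescence of bead-bound GFP antibody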); conditions: Protein G beads, DSG3-Fc, scFv-GFP binding, at 10 µM, stronger effect = lower value
[14] = Nile Red efflux blockade in pump-expressing yeast – validation compound set, multiplex, phenotypic, pilot screen (AID 588506;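 active = efflux inhibition above 0.42, the validation set average plus 4 SD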;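 note: Nile Red retained in cells so higher fluorescence means more efflux inhibition; 0 = negative control wells and 1 = enniatin B 25 µM full block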); conditions: S. cerevisiae pump-expressing triplex, Nile Red efflux flow cytometry; at 10 µM; stronger effect = higher value; the pumps come from Candida albicans
[15] = target: ATP-binding cassette sub-family B member 6 (Homo sapiens) (UniProt Q9NP58); assay: blockers of ABCB6-driven porphyrin uptake – K562-ABCB6 cells, flow cytometry, validation set, pilot screen (AID 588550;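 active = inhibition above the screen-wide mean plus 3 SD, about 51%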;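 note: 0% = DMSO wells and 100% = benzethonium chloride 70 µM positive control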); conditions: K562-ABCB6 porphyrin accumulation, 1 h, at 10 µM, stronger effect = higher value
[16] = AML differentiation inducers, ER-HoxA9 marrow cells – cell-based, GFP/MAC1 double positive, flow cytometry, validation set, primary screen (AID 588685;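 active = differentiation response of at least 50%, scaled between solvent and reference control, from cells with both markers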;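 note: compound exposure lasts four days before antibody staining and flow analysis; 0% = DMSO wells and 100% = 5 µM fulvestrant positive control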); conditions: stronger effect = higher value, normalized: vehicle 0, fulvestrant 100

Sequence of AP-2 complex subunit beta (Homo sapiens) (P63010 whole entry, looked up, the tested form may be a part, one chain of several): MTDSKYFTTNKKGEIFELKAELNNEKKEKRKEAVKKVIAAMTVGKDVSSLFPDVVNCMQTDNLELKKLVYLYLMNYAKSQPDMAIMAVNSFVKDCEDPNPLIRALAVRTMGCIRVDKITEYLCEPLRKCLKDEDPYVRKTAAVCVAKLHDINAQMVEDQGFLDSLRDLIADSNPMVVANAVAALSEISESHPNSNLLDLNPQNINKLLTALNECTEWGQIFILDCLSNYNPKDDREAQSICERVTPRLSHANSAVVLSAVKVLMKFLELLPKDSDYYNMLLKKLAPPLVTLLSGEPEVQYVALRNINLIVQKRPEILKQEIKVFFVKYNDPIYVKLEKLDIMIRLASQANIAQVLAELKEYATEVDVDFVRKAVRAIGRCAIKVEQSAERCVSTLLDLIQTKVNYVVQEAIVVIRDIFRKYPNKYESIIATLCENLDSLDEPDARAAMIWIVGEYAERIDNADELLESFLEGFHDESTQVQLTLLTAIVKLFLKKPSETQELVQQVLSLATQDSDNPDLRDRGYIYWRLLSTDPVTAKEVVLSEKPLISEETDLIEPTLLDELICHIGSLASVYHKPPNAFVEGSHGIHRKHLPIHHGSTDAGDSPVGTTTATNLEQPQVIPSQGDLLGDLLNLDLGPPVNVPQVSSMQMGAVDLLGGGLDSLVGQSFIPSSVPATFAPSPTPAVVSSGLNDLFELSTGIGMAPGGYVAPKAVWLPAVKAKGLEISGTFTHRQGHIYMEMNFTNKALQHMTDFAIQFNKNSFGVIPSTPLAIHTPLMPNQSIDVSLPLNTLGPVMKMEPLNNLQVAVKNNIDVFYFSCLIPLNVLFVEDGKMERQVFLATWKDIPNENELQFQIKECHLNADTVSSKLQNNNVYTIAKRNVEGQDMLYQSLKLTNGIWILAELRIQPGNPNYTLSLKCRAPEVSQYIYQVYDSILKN
Sequence of Beta-adrenergic receptor kinase 1 (Homo sapiens) (P25098 whole entry, looked up): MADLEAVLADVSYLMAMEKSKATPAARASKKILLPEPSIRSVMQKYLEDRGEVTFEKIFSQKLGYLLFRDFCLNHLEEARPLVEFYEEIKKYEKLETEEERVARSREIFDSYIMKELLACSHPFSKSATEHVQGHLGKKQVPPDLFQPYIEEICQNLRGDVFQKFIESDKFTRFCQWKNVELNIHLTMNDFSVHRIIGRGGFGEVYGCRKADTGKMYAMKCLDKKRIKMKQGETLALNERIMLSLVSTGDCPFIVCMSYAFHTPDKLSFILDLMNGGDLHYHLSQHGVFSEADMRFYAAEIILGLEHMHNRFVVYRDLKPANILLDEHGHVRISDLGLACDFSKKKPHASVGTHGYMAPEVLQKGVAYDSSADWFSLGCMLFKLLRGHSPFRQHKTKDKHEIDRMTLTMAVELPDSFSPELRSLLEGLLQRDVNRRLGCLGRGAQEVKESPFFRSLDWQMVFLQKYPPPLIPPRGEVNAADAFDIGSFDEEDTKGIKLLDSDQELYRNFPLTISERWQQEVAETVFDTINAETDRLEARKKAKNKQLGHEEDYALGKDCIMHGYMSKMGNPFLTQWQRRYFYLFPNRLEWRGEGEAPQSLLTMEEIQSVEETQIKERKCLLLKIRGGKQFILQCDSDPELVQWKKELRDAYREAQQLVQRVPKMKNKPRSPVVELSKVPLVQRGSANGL
Sequence of Beta-2 adrenergic receptor (Homo sapiens) (P07550 whole entry, looked up): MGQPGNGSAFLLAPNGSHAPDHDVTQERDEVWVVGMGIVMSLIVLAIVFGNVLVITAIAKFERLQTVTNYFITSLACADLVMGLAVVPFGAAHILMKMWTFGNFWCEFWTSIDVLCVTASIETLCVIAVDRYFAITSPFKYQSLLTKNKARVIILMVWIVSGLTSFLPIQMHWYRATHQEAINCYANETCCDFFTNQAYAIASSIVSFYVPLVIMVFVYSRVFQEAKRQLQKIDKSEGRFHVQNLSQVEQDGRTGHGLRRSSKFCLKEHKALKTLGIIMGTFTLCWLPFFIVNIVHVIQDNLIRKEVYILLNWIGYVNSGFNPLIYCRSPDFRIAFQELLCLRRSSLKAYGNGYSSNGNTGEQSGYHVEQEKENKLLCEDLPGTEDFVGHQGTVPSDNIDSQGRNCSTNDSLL
Sequence of Integrin beta-1 (Homo sapiens) + Integrin alpha-4 (Homo sapiens) (P05556 whole entry, looked up): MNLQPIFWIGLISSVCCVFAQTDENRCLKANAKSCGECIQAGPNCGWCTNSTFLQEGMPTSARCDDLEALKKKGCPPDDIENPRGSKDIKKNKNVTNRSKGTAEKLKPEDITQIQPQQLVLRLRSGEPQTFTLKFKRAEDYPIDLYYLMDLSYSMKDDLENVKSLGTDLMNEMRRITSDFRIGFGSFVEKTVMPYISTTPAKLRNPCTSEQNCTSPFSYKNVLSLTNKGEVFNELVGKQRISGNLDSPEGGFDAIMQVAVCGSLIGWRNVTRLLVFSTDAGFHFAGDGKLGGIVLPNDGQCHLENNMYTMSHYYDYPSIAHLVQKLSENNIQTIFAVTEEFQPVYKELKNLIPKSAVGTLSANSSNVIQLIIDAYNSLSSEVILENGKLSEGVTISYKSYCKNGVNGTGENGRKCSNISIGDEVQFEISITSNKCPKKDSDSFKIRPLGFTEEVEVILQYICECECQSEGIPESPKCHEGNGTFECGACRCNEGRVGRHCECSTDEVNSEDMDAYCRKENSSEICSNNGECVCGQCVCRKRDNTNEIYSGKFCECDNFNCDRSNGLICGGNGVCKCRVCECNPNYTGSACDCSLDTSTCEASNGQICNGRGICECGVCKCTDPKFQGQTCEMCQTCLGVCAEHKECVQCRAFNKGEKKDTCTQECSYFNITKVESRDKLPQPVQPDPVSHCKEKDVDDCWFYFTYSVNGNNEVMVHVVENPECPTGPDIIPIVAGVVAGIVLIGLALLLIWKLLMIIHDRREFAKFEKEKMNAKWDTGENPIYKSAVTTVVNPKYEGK
Sequence of Integrin beta-1 (Homo sapiens) + Integrin alpha-4 (Homo sapiens) (P13612 whole entry, looked up): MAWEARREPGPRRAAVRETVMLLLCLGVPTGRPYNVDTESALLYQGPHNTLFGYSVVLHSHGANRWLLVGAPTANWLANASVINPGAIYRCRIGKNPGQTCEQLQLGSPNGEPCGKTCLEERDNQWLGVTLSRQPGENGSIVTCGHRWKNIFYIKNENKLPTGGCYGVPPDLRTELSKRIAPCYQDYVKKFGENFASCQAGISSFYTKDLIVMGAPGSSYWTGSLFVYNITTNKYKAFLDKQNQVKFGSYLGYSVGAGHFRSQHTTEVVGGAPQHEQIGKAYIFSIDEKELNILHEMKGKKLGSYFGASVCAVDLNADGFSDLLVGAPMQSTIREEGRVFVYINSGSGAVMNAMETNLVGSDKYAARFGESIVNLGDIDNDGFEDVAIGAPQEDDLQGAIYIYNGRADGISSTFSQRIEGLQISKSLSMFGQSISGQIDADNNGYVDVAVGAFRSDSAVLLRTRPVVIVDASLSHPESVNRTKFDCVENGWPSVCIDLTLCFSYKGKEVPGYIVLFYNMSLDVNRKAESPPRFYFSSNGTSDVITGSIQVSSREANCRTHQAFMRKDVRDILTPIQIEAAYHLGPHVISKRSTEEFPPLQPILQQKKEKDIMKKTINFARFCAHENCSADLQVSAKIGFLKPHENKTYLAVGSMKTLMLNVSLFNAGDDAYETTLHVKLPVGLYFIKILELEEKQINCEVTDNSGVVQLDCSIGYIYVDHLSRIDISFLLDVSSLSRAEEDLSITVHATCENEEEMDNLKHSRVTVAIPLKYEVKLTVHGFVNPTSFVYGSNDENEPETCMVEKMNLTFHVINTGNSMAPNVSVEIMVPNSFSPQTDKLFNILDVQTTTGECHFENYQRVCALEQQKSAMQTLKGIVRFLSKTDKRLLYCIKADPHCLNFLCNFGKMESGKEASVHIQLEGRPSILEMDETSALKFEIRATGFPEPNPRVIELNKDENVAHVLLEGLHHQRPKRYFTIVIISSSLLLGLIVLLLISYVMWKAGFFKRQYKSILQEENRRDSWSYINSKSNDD
Sequence of ATP-binding cassette sub-family B member 6 (Homo sapiens) (Q9NP58 whole entry, looked up): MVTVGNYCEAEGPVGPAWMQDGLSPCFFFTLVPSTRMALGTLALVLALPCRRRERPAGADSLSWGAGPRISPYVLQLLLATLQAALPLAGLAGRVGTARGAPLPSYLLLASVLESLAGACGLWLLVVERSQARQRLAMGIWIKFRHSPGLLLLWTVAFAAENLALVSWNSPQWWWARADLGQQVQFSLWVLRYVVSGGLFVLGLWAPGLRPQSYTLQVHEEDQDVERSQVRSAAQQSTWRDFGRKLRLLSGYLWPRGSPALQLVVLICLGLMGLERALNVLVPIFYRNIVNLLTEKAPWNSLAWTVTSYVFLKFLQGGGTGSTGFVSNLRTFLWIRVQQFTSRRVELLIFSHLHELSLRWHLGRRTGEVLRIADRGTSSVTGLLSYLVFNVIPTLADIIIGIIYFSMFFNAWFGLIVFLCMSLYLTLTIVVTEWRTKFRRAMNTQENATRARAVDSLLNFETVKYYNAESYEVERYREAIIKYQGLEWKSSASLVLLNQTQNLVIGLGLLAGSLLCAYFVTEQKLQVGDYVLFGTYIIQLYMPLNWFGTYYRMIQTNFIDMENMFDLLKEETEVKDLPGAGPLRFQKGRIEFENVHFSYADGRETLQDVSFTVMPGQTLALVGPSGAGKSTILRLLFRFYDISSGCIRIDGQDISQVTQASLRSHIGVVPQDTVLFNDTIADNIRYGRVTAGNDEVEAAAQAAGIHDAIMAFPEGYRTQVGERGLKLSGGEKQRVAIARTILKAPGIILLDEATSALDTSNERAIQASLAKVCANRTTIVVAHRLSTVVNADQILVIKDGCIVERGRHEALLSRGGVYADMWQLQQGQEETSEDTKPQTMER

CC1(C)CC(=O)c2cnc(NC(=O)C3CCCC3)nc2C1
61%: double positive events [6]
inactive: percent of DMSO control GFP [1] 105% | GFP response vs DMSO [2] 96.2% | percent response of DMSO control [3] 109% | GFP response vs DMSO [4] 80.8% | GFP response, % of DMSO [5] 96.5% | vesicle binding response [6] 442% | inhibition [7] 4.73% | superoxide response (% of plate) [8] 95.1% | aptamer binding inhibition [9] 6% | response [10] -15.9% | inhibition [11] -7.26% | response [12] -0.99% | binding (% of control) [13] 96.1% | efflux inhibition (fraction of control) [14] 0.36 | inhibition [15] -50% | differentiation response [16] 10%

CCN(CC)c1ccc(C2=NNC(=O)CC2C)cc1[N+](=O)[O-] (stereo not drawn)
60.7%: double positive events [6]
inactive: percent of DMSO control GFP [1] 97.4% | GFP response vs DMSO [2] 102% | percent response of DMSO control [3] 95.8% | GFP response vs DMSO [4] 119% | GFP response, % of DMSO [5] 105% | vesicle binding response [6] 189% | inhibition [7] -15.4% | superoxide response (% of plate) [8] 110% | aptamer binding inhibition [9] 3% | response [10] 0.9% | inhibition [11] -4.02% | response [12] -0.46% | binding (% of control) [13] 98.9% | efflux inhibition (fraction of control) [14] -0.21 | inhibition [15] -22% | differentiation response [16] -4%

O=C(CCC(=O)c1cccs1)c1cccs1
inactive: percent of DMSO control GFP [1] 99.5% | GFP response vs DMSO [2] 96.3% | percent response of DMSO control [3] 107% | GFP response vs DMSO [4] 72.6% | GFP response, % of DMSO [5] 86.5% | vesicle binding response [6] 125% | inhibition [7] -4.52% | superoxide response (% of plate) [8] 108% | aptamer binding inhibition [9] 3% | response [10] -4.9% | inhibition [11] -11.3% | response [12] 1.04% | binding (% of control) [13] 91.5% | efflux inhibition (fraction of control) [14] -0.1 | inhibition [15] 6% | differentiation response [16] -20%
60.5%: double positive events [6]

C/C(=N\NC(=O)c1ccccc1[N+](=O)[O-])c1ccc(Br)s1
57.5%: double positive events [6]
inactive: percent of DMSO control GFP [1] 98.4% | GFP response vs DMSO [2] 107% | percent response of DMSO control [3] 107% | GFP response vs DMSO [4] 100% | GFP response, % of DMSO [5] 101% | vesicle binding response [6] 94.2% | inhibition [7] 0.25% | superoxide response (% of plate) [8] 97.9% | aptamer binding inhibition [9] 2% | response [10] -0.6% | inhibition [11] 7.49% | response [12] -4.2% | binding (% of control) [13] 95.7% | efflux inhibition (fraction of control) [14] -0.235 | inhibition [15] -10% | differentiation response [16] -4.57%

CC/C(=C(\c1ccc(O)cc1)c1ccc(OCCN(C)C)cc1)c1ccccc1
62.9%: double positive events [6]
inactive: percent of DMSO control GFP [1] 107% | GFP response vs DMSO [2] 108% | percent response of DMSO control [3] 109% | GFP response vs DMSO [4] 99.1% | GFP response, % of DMSO [5] 114% | vesicle binding response [6] 157% | inhibition [7] 15% | superoxide response (% of plate) [8] 97.5% | aptamer binding inhibition [9] -6% | response [10] 38.5% | inhibition [11] 42.2% | response [12] -1.39% | binding (% of control) [13] 112% | efflux inhibition (fraction of control) [14] 0.29 | inhibition [15] 21% | differentiation response [16] -3.11%

CC(C)(C)N1NC2(CCCCC2)NC1=S
53.1%: double positive events [6]
inactive: percent of DMSO control GFP [1] 99.8% | GFP response vs DMSO [2] 113% | percent response of DMSO control [3] 118% | GFP response vs DMSO [4] 80.9% | GFP response, % of DMSO [5] 95.2% | vesicle binding response [6] 193% | inhibition [7] -3.24% | superoxide response (% of plate) [8] 125% | aptamer binding inhibition [9] -1% | response [10] -12.5% | inhibition [11] -12.7% | response [12] 0.59% | binding (% of control) [13] 104% | efflux inhibition (fraction of control) [14] 0.27 | inhibition [15] 7% | differentiation response [16] 1.64%

CC(C)CC(=O)NC(NC(=O)CC(C)C)c1cccc([N+](=O)[O-])c1
60.1%: double positive events [6]
inactive: percent of DMSO control GFP [1] 101% | GFP response vs DMSO [2] 102% | percent response of DMSO control [3] 111% | GFP response vs DMSO [4] 100% | GFP response, % of DMSO [5] 100% | vesicle binding response [6] 118% | inhibition [7] 1.59% | superoxide response (% of plate) [8] 118% | aptamer binding inhibition [9] 19% | response [10] 3.17% | inhibition [11] 7.92% | response [12] 3.51% | binding (% of control) [13] 99% | efflux inhibition (fraction of control) [14] 0.09 | inhibition [15] 11% | differentiation response [16] -8.96%

O=C1CCCN1C(=O)CCC(=O)N1CCCC1=O
62.6%: double positive events [6]
inactive: percent of DMSO control GFP [1] 107% | GFP response vs DMSO [2] 95.1% | percent response of DMSO control [3] 109% | GFP response vs DMSO [4] 87.4% | GFP response, % of DMSO [5] 106% | vesicle binding response [6] 235% | inhibition [7] -11.9% | superoxide response (% of plate) [8] 96.9% | aptamer binding inhibition [9] 0% | response [10] -7.65% | inhibition [11] -9.79% | response [12] -1.12% | binding (% of control) [13] 95.6% | efflux inhibition (fraction of control) [14] -0.1 | inhibition [15] -2% | differentiation response [16] 2.2%

Nc1ccc(C(=O)O)c(O)c1
inactive: percent of DMSO control GFP [1] 102% | GFP response vs DMSO [2] 106% and 107% | percent response of DMSO control [3] 99.7% and 96.7% | GFP response vs DMSO [4] 100% and 111% | GFP response, % of DMSO [5] 104% and 106% | vesicle binding response [6] 199% and 232% | inhibition [7] -2.43% and 6.4% | superoxide response (% of plate) [8] 95.4% and 103% | aptamer binding inhibition [9] 5% and 4% | response [10] -5.54% and 8.67% | inhibition [11] -7.61% and 3.32% | response [12] -2.48% and -0.83% | binding (% of control) [13] 103% and 100% | efflux inhibition (fraction of control) [14] 0.28 and -0.03 | inhibition [15] 3% and 8% | differentiation response [16] -7.5% and -31.2%
61.7% and 60.8%: double positive events [6]
